Among the data in PubChem BioAssay (NCATS) are outcome values, retold here.

Inconclusive results are not listed. Calls of active or inactive are those of the source. Unless noted, calls come from the whole dose curve; as a rule, active = well fitted inhibition curve with a large enough effect; inconclusive = small, poorly fitted or top-dose-only effect; inactive = flat fitted curve, though single readings scatter.

For test [1], the target named is DNA dC->dU-editing enzyme APOBEC-3G (Homo sapiens) (UniProt Q9HC16). Briefly: qHTS for inhibitors of Vif-A3G interactions: Validation (AID 588379). In a few lines:
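HeLa cells stably expressing Vif and A3G-eYFP, 700 cells/well, incubated overnight at 37 deg C, then exposed to compound overnight at 37 deg C. Inhibition of Vif-mediated degradation read as increased yellow fluorescence (Ex 488/Em 500-530) by laser-scanning cytometry.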
On the technique in general: In qHTS, concentration-response curves come from the screen itself.

For test [2], the target named is Androgen receptor (Homo sapiens) (UniProt P10275). The experiment in a line: qHTS assay for small molecule antagonists of androgen receptor signaling (AID 588516; active = well fitted curve in the direction sought with a large enough effect in the signal ratio, with a control signal flat, not every such curve was filed as active; the % refers to the signal ratio). The gist of the method:
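AR-UAS-bla GripTite HEK 293 cells (2000/well) treated with compound titrations plus 10 nM R1881 for 16 h at 37C. Beta-lactamase read by CCF4 FRET (460/530 nm); IC50 from Hill fits, normalized to R1881 and DMSO control wells.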

Chain of Androgen receptor (Homo sapiens) (P10275 whole entry, looked up): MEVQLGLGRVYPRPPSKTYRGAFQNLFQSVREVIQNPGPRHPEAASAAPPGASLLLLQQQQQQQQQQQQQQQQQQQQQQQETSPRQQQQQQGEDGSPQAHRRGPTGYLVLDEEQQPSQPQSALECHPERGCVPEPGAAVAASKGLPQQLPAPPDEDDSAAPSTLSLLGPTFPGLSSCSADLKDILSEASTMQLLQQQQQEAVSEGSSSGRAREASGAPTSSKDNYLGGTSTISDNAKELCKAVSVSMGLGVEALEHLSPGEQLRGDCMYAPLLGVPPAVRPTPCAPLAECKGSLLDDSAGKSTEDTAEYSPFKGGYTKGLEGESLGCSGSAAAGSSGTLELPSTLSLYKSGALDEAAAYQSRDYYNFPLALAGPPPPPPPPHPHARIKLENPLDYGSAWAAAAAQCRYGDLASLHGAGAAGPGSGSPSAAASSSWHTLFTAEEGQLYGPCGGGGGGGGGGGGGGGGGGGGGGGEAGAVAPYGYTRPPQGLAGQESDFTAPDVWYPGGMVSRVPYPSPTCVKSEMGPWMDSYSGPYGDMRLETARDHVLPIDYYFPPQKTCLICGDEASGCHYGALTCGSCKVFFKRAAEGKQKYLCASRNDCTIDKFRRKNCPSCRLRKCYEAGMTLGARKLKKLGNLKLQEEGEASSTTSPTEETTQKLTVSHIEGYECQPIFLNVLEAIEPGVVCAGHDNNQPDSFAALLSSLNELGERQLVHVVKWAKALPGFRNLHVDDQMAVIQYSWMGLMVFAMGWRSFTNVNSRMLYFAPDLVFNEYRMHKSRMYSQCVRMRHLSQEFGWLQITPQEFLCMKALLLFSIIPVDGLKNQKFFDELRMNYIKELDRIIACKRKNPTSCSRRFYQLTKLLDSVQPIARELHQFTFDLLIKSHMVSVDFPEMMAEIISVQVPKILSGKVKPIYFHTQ
Chain of DNA dC->dU-editing enzyme APOBEC-3G (Homo sapiens) (Q9HC16 whole entry, looked up): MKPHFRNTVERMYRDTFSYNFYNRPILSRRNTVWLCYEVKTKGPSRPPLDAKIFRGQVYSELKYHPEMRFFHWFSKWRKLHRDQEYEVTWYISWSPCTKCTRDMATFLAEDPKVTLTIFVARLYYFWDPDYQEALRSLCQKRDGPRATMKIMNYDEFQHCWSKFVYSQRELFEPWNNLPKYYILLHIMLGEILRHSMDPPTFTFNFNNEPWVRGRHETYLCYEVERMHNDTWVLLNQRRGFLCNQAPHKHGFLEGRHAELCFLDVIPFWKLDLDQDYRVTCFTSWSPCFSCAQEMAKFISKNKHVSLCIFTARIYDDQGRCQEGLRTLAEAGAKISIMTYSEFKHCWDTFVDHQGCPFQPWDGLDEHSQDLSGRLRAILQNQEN

On to `O=C1c2ccccc2C(=O)c2c1ccc(O)c2O`, for which the compound was called inactive in test [1].
Take `CC(C)[C@@H]1CC[C@@H](C)C[C@H]1O`: the compound was classed as inactive in test [2].
For the compound `CCCCCCCCCCCCCCCCCC(=O)OC[C@@H](O)[C@H]1OC[C@H](O)[C@H]1O`, the compound was classed as inactive in test [2].
